In the library only some 1.8% were active in any assay of this set; here they are far more common.
LYPLA1 inh: counter-screen for PME1 inhibitors: inhibitors of human LYPLA1 | recombinant LYPLA1, FP-Rh probe fluorescence polarization | 0.16% of 320,000 active | inhibition, % at 5.9 µM | O75608;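 active means inhibition above the mean of all tested compounds plus 3 SD, set per campaign, cut at about 14% in these data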;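 further: inhibitors block serine hydrolase probe labeling of LYPLA1 so polarization falls; 0% = enzyme with DMSO and 100% = wells lacking LYPLA1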
GSTO1 counter: blocks human GSTO1 in RBBP9 counter-screen; P78417; recombinant GSTO1, activity-based probe fluorescence polarization; inhibition, % at 5.96 µM; 1.1% of 300,000 active; AID 1974;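 active means inhibition above the campaign mean inhibition plus 3 SD, cut at about 35% in these data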;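 further: 0% = GSTO1-1 with DMSO and 100% = wells lacking GSTO1-1 enzyme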
PME-1 inh: blocks human protein phosphatase methylesterase 1. Q9Y570. recombinant PME-1, FP-Rh probe fluorescence polarization. inhibition, % at 5.9 µM. 0.53% of 320,000 active. AID 2130;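 active means inhibition above the campaign mean of all compounds plus 3 SD, cut at about 26% in these data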;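 further: competitive labeling of PME-1 active site by serine hydrolase directed probe; 0% = PME-1 with DMSO and 100% = wells lacking PME-1 enzyme; inhibitors block probe labeling so polarization falls and inhibition rises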
Target sequence (Q9Y570 whole entry, looked up): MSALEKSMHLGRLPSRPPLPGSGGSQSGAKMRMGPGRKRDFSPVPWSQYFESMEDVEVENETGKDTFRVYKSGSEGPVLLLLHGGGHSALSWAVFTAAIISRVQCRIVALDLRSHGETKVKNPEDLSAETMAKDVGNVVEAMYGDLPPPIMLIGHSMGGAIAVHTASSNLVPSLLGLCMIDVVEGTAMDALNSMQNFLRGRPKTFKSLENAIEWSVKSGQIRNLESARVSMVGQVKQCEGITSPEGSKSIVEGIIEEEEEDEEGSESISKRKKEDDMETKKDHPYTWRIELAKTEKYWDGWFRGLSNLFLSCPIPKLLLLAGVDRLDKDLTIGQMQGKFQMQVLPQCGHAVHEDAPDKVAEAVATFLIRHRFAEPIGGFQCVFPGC
PAD4 inh: inhibitors of human PAD4 | Q9UM07 | recombinant PAD4, RCA probe fluorescence polarization | inhibition, % at 6.36 µM | 0.41% of 330,000 active | AID 485272;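 active means percent inhibition above a cutoff equal to the mean of all tested compounds plus 3 SD, cut at about 15% in these data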;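 further: 0% = PAD4 with RCA probe and DMSO and 100% = probe without PAD4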
Fam108B counter: Fam108B inhibition, counter-screen for RBBP9 inhibitors. 0.33% of 300,000 active. recombinant Fam108B, FP-Rh probe fluorescence polarization. inhibition, % at 9.51 µM;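 active means inhibition above the screen mean inhibition plus 3 SD, computed separately per campaign, cut at about 18% in these data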;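 further: inhibitors lower polarization as less probe binds the enzyme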
LYPLA2 inh: counter-screen for PME1 inhibitors: inhibitors of human LYPLA2. O95372. recombinant LYPLA2, FP-Rh probe fluorescence polarization. inhibition, % at 5.9 µM. 0.38% of 320,000 active. AID 2177;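 active means inhibition above the screen-wide mean plus 3 SD, limit set per campaign, cut at about 26% in these data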;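 further: 0% = LYPLA2 with DMSO and 100% = wells lacking LYPLA2 enzyme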
Target sequence (O95372 whole entry, looked up): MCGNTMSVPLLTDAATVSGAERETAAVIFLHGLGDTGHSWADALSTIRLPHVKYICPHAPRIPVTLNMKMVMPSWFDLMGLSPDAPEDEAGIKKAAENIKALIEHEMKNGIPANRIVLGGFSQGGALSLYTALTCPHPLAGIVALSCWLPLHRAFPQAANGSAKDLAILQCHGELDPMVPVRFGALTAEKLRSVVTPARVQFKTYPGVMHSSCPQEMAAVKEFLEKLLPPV
LYPLA2 conf: counter-screen for PME1 inhibitors: confirmation of human LYPLA2 inhibitors. shares compounds with LYPLA2 inh. recombinant LYPLA2, FP-Rh probe fluorescence polarization. inhibition, % at 5.9 µM. 72% of 1,100 active;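 active means mean inhibition across replicates above the hit cutoff set in the primary screen, cut at about 26% in these data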;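 further: blocked labeling of the enzyme by serine hydrolase FP-Rh probe lowers polarization; 0% = enzyme with DMSO and 100% = wells lacking LYPLA2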
LYPLA2 gel ABPP: blocks human acyl-protein thioesterase 2 in gel ABPP; 30% of 150 active; shares compounds with LYPLA2 inh; AID 652029; rhLYPLA2 in mouse brain proteome, gel ABPP FP-Rh; inhibition, % at 20 µM;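 active means inhibition of LYPLA2 enzyme probe labeling above about 50%, limit read from the data; inactive means inhibition below that limit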;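 further: loss of FP-Rh probe labeling of the LYPLA2 gel band measured as band density; 0% = DMSO only control band and 100% = blank gel background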
* marks the source's active call; other numbers are inactive results; · = no result given.

SMILES	LYPLA1 inh	GSTO1 counter	PME-1 inh	PAD4 inh	Fam108B counter	LYPLA2 inh	LYPLA2 conf	others
Cc1ccc(NC(=O)CN2C(=O)S/C(=C\c3cc(C)n(-c4cccc(C(=O)O)c4)c3C)C2=O)cc1	-5	-21	-4	-6	-1	48*	43*
CC(=O)Nc1ccc(CN2CCN(c3cccc(C(F)(F)F)c3)CC2)cc1	5	0	1	-3	-3	55*	58*	LYPLA2 gel ABPP=17
CCN(CC)S(=O)(=O)c1ccc(NC(=O)C2CCCN(C(=O)c3ccc(Cl)cc3)C2)cc1 (stereo not given)	-1	-2	10	0	-6	0	·
Cc1csc(NC(=O)C(NS(=O)(=O)c2ccc(Br)s2)c2ccccc2)n1 (stereo not given)	-1	0	0	-5	2	2	·
Cc1ccc(-c2nc(-c3ccc(Cl)cc3)sc2CC(=O)O)c(C)c1	0	-2	0	-3	0	-2	·
COc1ccc(-n2nc(C(=O)NCC(=O)N3CCN(c4ccc(F)cc4)CC3)c3ccccc3c2=O)c(OC)c1	0	0	-1	4	0	58*	62*	LYPLA2 gel ABPP=41
O=C(c1ccco1)N1CCN(C(=S)Nc2cccc([N+](=O)[O-])c2)CC1	-2	1	-4	-3	-3	50*	62*	LYPLA2 gel ABPP=36
CC(=O)NCCNC(=O)c1ccc(CSc2nc3ccccc3s2)cc1	1	-6	0	0	0	9	·
COc1cccc(N2CCN(C(=O)C3CCN(S(=O)(=O)c4ccc5c(c4)CC(C)N5C(C)=O)CC3)CC2)c1 (stereo not given)	1	4	-2	-5	-4	40*	49*
CSCCC(=O)N1CCCC(N2CCN(c3cccc(C(F)(F)F)c3)CC2)C1 (stereo not given)	2	0	2	3	2	53*	59*	LYPLA2 gel ABPP=49
c1ccc(-c2nnc(CN3CCN(C(c4ccccc4)c4ccccc4)CC3)o2)cc1	0	5	-2	1	3	3	·
CCCCOc1ccc(C(=O)NCC(=O)NCCOc2ccccc2OC)cc1	2	·	-1	-2	·	-3	·
CN(C(=O)COc1ccc([N+](=O)[O-])cc1)C1CCS(=O)(=O)C1 (stereo not given)	1	2	-5	-1	4	31*	7
COc1ccc(C(=O)OCC(=O)NC2CC2)cc1F	·	·	·	1	·	·	·
CCC1=NN(C(=O)C(=O)Nc2ccc(Br)cc2)C(O)(C(F)(F)F)C1 (stereo not given)	0	6	-6	1	0	0	·
O=C(c1ccc(Cl)c(S(=O)(=O)N2CCCC2)c1)N1CCOCC1	1	4	-1	-5	0	-1	·
CCCCCCCCCC(=O)Nn1cnc2ccccc2c1=O	2	-2	-2	3	-1	71*	75*	LYPLA2 gel ABPP=52*
Cc1cc(N2CCN(c3ccc(C(F)(F)F)cc3[N+](=O)[O-])CC2)c2ccccc2n1	2	0	4	-2	3	29*	26*
CC(=O)NCCc1ccc(C(=O)Cn2cnc3ccccc3c2=O)cc1	2	5	-3	-1	-3	29*	39*
CO/N=C/c1ccc(N2CCN(C(=O)c3ccc(F)cc3)CC2)c([N+](=O)[O-])c1	1	2	1	-3	-2	48*	50*
CC(=O)Nc1ccc(NC(=O)CCC(=O)OCC(=O)c2cccc([N+](=O)[O-])c2)cc1	-3	9	0	2	4	-4	·
COc1cc(/C=C(/C#N)c2ccc(F)cc2)ccc1Oc1ccc([N+](=O)[O-])cn1	-3	-7	-6	-4	0	47*	51*	LYPLA2 gel ABPP=19
O=[N+]([O-])c1ccc(N2CCN(c3ccccc3)CC2)cc1	-1	-3	-4	-6	-1	-3	·
O=C1NC(=O)c2cc(Oc3ccc([N+](=O)[O-])cc3)ccc21	1	5	0	-7	-1	30*	36*
CC(=O)c1ccc(N2CCN(c3ccc(S(=O)(=O)NCCN(C)C)cc3[N+](=O)[O-])CC2)cc1	4	5	2	0	3	28*	31*
SMILES	LYPLA1 inh	GSTO1 counter	PME-1 inh	PAD4 inh	Fam108B counter	LYPLA2 inh	LYPLA2 conf	others
O=[N+]([O-])c1ccc(Oc2cccc3cccnc23)c(Cl)c1	-4	-5	4	2	1	28*	16
C[C@H](CCC(=O)NCC(=O)O)[C@H]1CC[C@H]2[C@@H]3[C@H](O)C[C@@H]4C[C@H](O)CC[C@]4(C)[C@H]3C[C@H](O)[C@]12C	0	-1	-4	-2	-4	-1	·
CCOC(=O)c1cc(-c2ccccc2C)n(CC2CC(c3ccc(OC)cc3)=NO2)n1 (stereo not given)	·	·	·	-9	·	·	·
O=C1CCCN1CCC1CCN(C2CC(=O)N(c3ccc(Cl)cc3)C2=O)CC1 (stereo not given)	5	-2	2	-6	2	33*	35*
O=C(c1ccc(OC2CCN(CCc3ccccc3)CC2)cc1)N1CCCC(CO)C1 (stereo not given)	2	1	4	1	3	19	·
CC(=O)c1ccc(S(=O)(=O)N2CCC(NC(=O)Nc3cccc(F)c3)CC2)cc1	-3	1	-3	-1	0	37*	47*
N#C/C(=C\c1ccc(N2CCOCC2)c([N+](=O)[O-])c1)c1nc2ccccc2[nH]1	12	4	15	-5	11	31*	53*
COc1ccc(CCNC(=O)CCc2ccsc2)cc1OC	-7	3	1	-4	-1	-3	·
O=C(c1cc(-c2ccc3c(c2)OCO3)on1)N1CCN(c2ccccc2)CC1	6	11	5	5	1	28*	16
Brc1cc2c(cc1/C=N/Nc1nc3ccccc3s1)OCO2	0	-4	4	0	7	-1	·
COc1ccc(NC(=O)c2ccc3c(c2)S(=O)(=O)c2ccccc2C3=O)cc1	5	0	1	1	-1	4	·
COc1ccc(OCC2CCNCC2)cc1	1	5	-5	-3	-1	1	·
O=C(NCc1ccco1)c1ccc2[nH]c(=O)c(=O)[nH]c2c1	6	-10	12	0	4	28*	0
Cc1ccc(NC2=C(Cl)C(=O)OC2OC(=O)c2ccc(C)cc2)cc1 (stereo not given)	-3	3	-2	4	1	30*	38*
CCCCC1OC23CCCCC2C(C#N)(C(=N)O3)C1(C#N)C#N (stereo not given)	5	3	5	10	2	2	·
COc1cccc(S(=O)(=O)NCc2ccc(C(=O)N3CCN(Cc4ccccc4)CC3)cc2)c1	2	-1	3	-2	4	43*	49*

Screening data deposited in PubChem by The Scripps Research Institute Molecular Screening Center.
